ChEMBL document CHEMBL3988442, “University of Dundee, Small-Polar-MMV Screening Library” (2021)
The whole screen tested about 48,000 compounds, of which about 13,000 (27%) showed an effect of 50% or more. Some of the results follow.

test system: Wolbachia pipientis; test: Anti-Wolbachia Cell-Based Screen; format: functional; design: scale not given: in the data most compounds retested in dose-response had high values; settings: 5 µM

In order of falling “Percent Effect” value:
1. COc1ccccc1C1Cn2c(C)cnc2CN1Cc1c[nH]nc1C (configuration not stated)  184.6%
2. COc1ccccc1C1Cn2ccnc2CN1Cc1c[nH]nc1C (configuration not stated)  158.2%
3. COc1ccccc1C1Cn2c(C)cnc2CN1Cc1ccc(C)nc1 (configuration not stated)  131%
4. N#Cc1ccc(Nc2nc3c(s2)C(=O)CN(CC2CC2)C3)cc1  122.3%
5. Cn1nc(C2CCCN(Cc3ccc(F)cc3F)C2)c2nccnc21 (configuration not stated)  118.1%
6. CC(C)CN(CC(=O)O)C(=O)c1ccc(F)cc1  116.8%
7. O=C(NCCNc1cnccn1)N1CCN(c2nccs2)CC1  115.8%
8. Cl.Cn1nc(C2CCCN(Cc3cc(F)ccc3F)C2)c2nccnc21 (configuration not stated)  109%
9. CC(=O)N1CCCN(C(=O)NCCNc2cnccn2)CC1  106.7%
10. CC[C@H](C)[C@H](N)C(=O)N1CC(=O)c2sc(Nc3ccc(F)cc3)nc2C1  106.2%
11. O=C(NCCNc1cnccn1)N1CCCC(N2CCCC2)C1 (configuration not stated)  106%
12. CN1CCCN(C(=O)NCCNc2cnccn2)CC1  104.7%
13. CC(C)NC(=O)N1CC(=O)c2sc(Nc3ccc(C#N)cc3)nc2C1  104.4%
14. Cc1ccc(C(=O)N(CC(=O)O)CC(C)C)cc1F  102.6%
15. Cc1cccc(CN2CCC3(CCCN(Cc4cnn(C)c4)C3)C2)n1.O=C(O)C(F)(F)F.O=C(O)C(F)(F)F (configuration not stated)  99.91%
16. CC(C)CC(=O)N1CC(=O)c2sc(Nc3ccc(C#N)cc3)nc2C1  99.17%
17. CC[C@H](C)[C@H](N)C(=O)N1CC(=O)c2sc(NCc3ccccc3)nc2C1  97.62%
18. CC(C)CC(=O)N1CC(=O)c2sc(Nc3ccc(F)cc3)nc2C1  97.08%
19. Cc1cc(C(=O)N(CC(=O)O)CC(C)C)ccc1F  96.02%
20. CNC(=O)C1CN(C)CCN1c1nc(C)cc(C)n1 (configuration not stated)  94.41%
21. Cc1cccc(C(=O)N(CC(=O)O)CC(C)C)c1  94.29%
22. CC1CN(C(=O)NCCNc2cnccn2)CCO1 (configuration not stated)  93.32%
23. CNC(=O)C1CN(C(C)C)CCN1c1nc(C)cc(C)n1 (configuration not stated)  92.65%
24. Cc1cccc(CN2CCCC3(CCN(CC4CCCO4)CC3)C2)n1.O=C(O)C(F)(F)F.O=C(O)C(F)(F)F (configuration not stated)  92.13%
25. c1cc(CN2CCCC3(CCN(CC4CCCO4)CC3)C2)n[nH]1 (configuration not stated)  86.72%
26. CNC(=O)C1CN(C(C)C)CCN1c1ncccn1 (configuration not stated)  82.95%
27. O=C(NCCNc1cnccn1)N1CCCCCC1  67.88%
28. CC(C)CC(=O)Nc1c(-c2ccc(F)cc2)ncn1C  20.71%
29. CC(CNC(=O)Nc1ccc(C#N)cc1)N1CCc2ccccc21 (configuration not stated)  15.75%
30. N#Cc1cccnc1NCCNC(=O)N1CCCC(N2CCCC2)C1 (configuration not stated)  15.17%
31. Cc1ccc(C(=O)NCCNC(=O)c2cncnc2C(C)C)cc1F  15.15%
32. O=C(NCCNc1cnccn1)C1CCN(C(=O)N2CCCC2)CC1  14.69%
33. CC(C)n1ncc2c1NC(=O)C(C#N)C21CCCCC1 (configuration not stated)  14.23%
34. COc1cccc(CNC2CCc3ccc(C)cc32)n1 (configuration not stated)  12.65%
35. CCOCC(=O)N1Cc2cnc(-c3ccccc3)nc2C1  12.32%
36. OC1CCCN(Cc2ccc(F)c3cccnc23)C1 (configuration not stated)  11.38%
37. Cc1nc(CN2CCCC(CCc3ccc(F)cc3F)C2)c[nH]1 (configuration not stated)  10.82%
38. CC(O)CN(Cc1cccc(C(=O)N(C)C)c1)c1ccccc1 (configuration not stated)  9.156%
39. CNC(=O)C1CCCN1c1nc(C)c2ccccc2n1 (configuration not stated)  9.069%
40. Cc1cccc(CN2CCOC3(CCCN(CC(=O)N(C)C)C3)C2)n1.O=C(O)C(F)(F)F.O=C(O)C(F)(F)F (configuration not stated)  7.418%
41. COCc1nccc(C2CCCN(Cc3ccc(C#N)cc3F)C2)n1 (configuration not stated)  7.365%
42. COCCc1noc(-c2ccc(-c3cc[nH]n3)nc2)n1  6.666%
43. Cc1noc(NC(=O)c2ccc(C)c(F)c2)n1  6.644%
44. CN(c1nc(Cn2cnccc2=O)cs1)C1CC1  6.38%
45. CCOC(=O)N1CCN(C(=O)c2sc(-c3ccc(F)cc3)nc2C)CC1  5.729%
46. Cn1cc(CN2CCCC3(CCN(C(=O)c4ccccn4)C3)C2)cn1.O=C(O)C(F)(F)F.O=C(O)C(F)(F)F.O=C(O)C(F)(F)F (configuration not stated)  5.668%
47. O=C1OC2(CCN(CC3CCCO3)CC2)CN1CCc1ccccc1 (configuration not stated)  4.853%
48. O=C(NCCNc1cnccn1)N1CCc2ccccc2C1  3.9%
49. COCc1ncc(CN2CCC(Oc3ccccc3OC)CC2)cn1  3.684%
50. COc1ccccc1CC(=O)N1CCC(NCc2c[nH]nc2C)CC1  3.473%
51. CC1CCN(C(=O)Cc2ccc(S(=O)(=O)C(F)F)cc2)CC1  3.078%
52. COCCN1CCN(CC(=O)N(C)Cc2ccccc2)CC1C (configuration not stated)  2.857%
53. O=C(Nc1ccc(N2CCCCC2)nc1)N1CCc2sccc2C1  2.777%
54. CN(CC(=O)NCCC#N)C(c1ccccc1)c1ccc(F)cc1 (configuration not stated)  2.68%
55. Cc1cc(NC(=O)N(Cc2ccc(C#N)cc2)C(C)C)no1  2.443%
56. CNC(=O)[C@@H]1C[C@@H](N)CN1c1nc(N2CCCC2)nc(C)c1C  2.441%
57. O=C(NCCNc1ccccn1)N1CCSCC1  1.97%
58. CCC1CN(C(=O)c2ccccc2C(C)=O)CCN1C(C)C (configuration not stated)  1.877%
59. O=C(NCCNc1cnccn1)N1CCN(Cc2cccnc2)CC1  1.12%
60. NC(=O)CC1CCN(c2ncnc3cccc(F)c23)CC1  0.8232%
61. O=C(NCCNc1cnccn1)N1CCCC1  0.5946%
62. COCCOc1ccccc1C(=O)Nc1c(C)cnn1CC1CC1  0.1744%
63. CNC(=O)[C@H]1CC[C@@H]2[C@@H](CCN2c2ncccn2)O1  0.107%
64. N#Cc1ccc(NC(=O)N2CCCCC2CN2CCCC2=O)cc1 (configuration not stated)  -0.03317%
65. Cc1ncccc1CNCC1COC2(CCCCC2)O1 (configuration not stated)  -0.2961%
66. Cc1cnc(CN(Cc2ccccc2)CC(O)c2cccs2)cn1 (configuration not stated)  -0.3476%
67. OC1CCN(c2nc(-c3ccccc3)no2)CC1  -0.7688%
68. CCc1ncncc1C(=O)N1CCN(Cc2c(C)noc2C)CC1  -0.7919%
69. Cc1cc(C(=O)N(C)S(C)(=O)=O)ccc1F  -1.159%
70. COc1ccccc1OC1CCN(C(=O)c2c[nH]c(=O)[nH]c2=O)CC1  -1.274%
71. CCCN1Cc2ccccc2CC1C(=O)NC (configuration not stated)  -1.794%
72. CC(C)NC(=O)[C@@H]1Cc2[nH]cnc2CN1CCCc1ccccc1  -2.135%
73. CC(C)CCNC(=O)C(c1cccc(F)c1)N(C)C (configuration not stated)  -2.485%
74. CCN(CC)C(=O)c1cccc(Cn2nc(C)cc2C)c1  -2.548%
75. Cc1cc(C(=O)N(C)S(=O)(=O)C(C)C)ccc1F  -2.598%
76. Cn1cc(CN2CCCC3(CCN(c4nncs4)C3)C2)cn1.O=C(O)C(F)(F)F (configuration not stated)  -2.653%
77. Cc1nn(CCO)c(C)c1CNC1CCOc2ccccc21.Cl (configuration not stated)  -2.726%
78. COc1ccccc1[C@@H]1CN(Cc2cnc(N(C)C)nc2)C[C@H]1C(=O)O  -3.277%
79. CCOc1ccc(C(=O)Nc2c(C)nc3scc(C)n3c2=O)cc1  -3.66%
80. CNC(=O)C1Cc2ccccc2CN1CCC#N (configuration not stated)  -3.828%
81. Cc1nccn1-c1cc(CNC(=O)CCNC(=O)OC(C)(C)C)ccn1  -3.866%
82. CCc1cccc(OC2CN(C(=O)[C@@H](N)[C@@H](C)O)C2)c1  -4.168%
83. Cc1[nH]ncc1CCCNC(=O)N1CCOC(C)C1 (configuration not stated)  -4.876%
84. Cc1nnc(NC(=O)N2CCN(Cc3ccc(F)cc3)C(=O)C2)s1  -5.387%
85. Cc1cscc1C(=O)Nc1cncnc1N(C)C  -5.667%
86. CC1CN(C(=O)NCCCn2cncn2)CCO1 (configuration not stated)  -6.452%
87. CCc1nc(C)c(C(=O)N2CCCN(Cc3cnn(C)c3)CC2)s1  -6.859%
88. Cn1c(-c2ccccc2Cl)nc2cc(C(=O)NC(CO)CO)cnc21  -7.352%
89. CCn1c(C2CCCN(Cc3cc(F)ccc3OC)C2)nn(C)c1=O (configuration not stated)  -8.154%
90. Cc1cccnc1NC(=O)C1CCN(C(C)C(=O)NC(C)(C)C)CC1 (configuration not stated)  -8.313%
91. CC(Oc1ccc(F)cc1)C(=O)N(CC(N)=O)C1CCCC1 (configuration not stated)  -8.353%
92. CC(NC(=O)N1CCN(c2ncccn2)CC1)c1ccc(C#N)cc1 (configuration not stated)  -9.134%
93. CC(C1CC1)N(C(=O)CNc1ccc(C#N)cc1)C1CC1 (configuration not stated)  -11.75%
94. COCCOCCNC(=O)c1ccc(N2CCC(C)=N2)cc1  -11.91%
95. CN1CCCN(C(=O)NCCNc2ncccc2C#N)CC1  -11.99%
96. Cc1cc(NC(=O)CCN2CCn3c(C)nnc3C2)no1  -12.27%
97. COc1ccccc1[C@@H]1CN(Cc2cnn(C)c2C)C[C@H]1C(=O)O  -12.3%
98. CC(C)c1cccc(S(=O)(=O)NCCCN2CCC(O)CC2)c1  -12.32%
99. O=C(NCCCn1cncn1)N1CCCC(N2CCCC2)C1 (configuration not stated)  -12.43%
100. NC(=O)c1cnc(NC2CCC(c3ccccc3)CC2)c(Cl)c1 (configuration not stated)  -13.17%
101. CC(NC(=O)N1CCN(c2cccs2)CC1)c1ccc(C#N)cc1 (configuration not stated)  -13.59%
102. O=C(NCCNc1cnccn1)N1CC=C(c2ccc(O)cc2)CC1  -14.06%
103. Cc1n[nH]cc1CNC1CCN(c2ccccc2)CC1.Cl  -14.69%
104. c1cncc(-c2noc(CNC3CCCN(c4cccnn4)C3)n2)c1 (configuration not stated)  -17.88%
105. CN(C(=O)CNc1ccc(C#N)cc1)C1CCCCC1  -20.31%
106. COc1ccccc1[C@@H]1CN(Cc2nccn2C)C[C@H]1C(=O)O  -20.61%
107. CCN(C)S(=O)(=O)N(Cc1cscn1)c1ccccc1  -21.13%
108. CCN1CC2(CCN(CC3CCCO3)CC2)OC1=O (configuration not stated)  -23.86%
109. O=C(NCCNc1cnccn1)N1CC=C(c2ccccc2)CC1  -24.03%
110. Fc1cc(CNc2nncs2)ccc1Cl  -25.14%
111. CCc1cc(NCc2cccnc2N2CCCCC2)n2ncnc2n1  -26.62%
112. Cc1cccc(CN2CCC3(CCC(CC(=O)N(C)C)CC3)CC2)n1.O=C(O)C(F)(F)F  -48.49%
